This passage reports growth results from PubChem BioAssay (NCI).

The panel holds about 83,000 compounds, 20% with a hit somewhere; the sample as a whole holds those more often.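 Growth was measured after 48 h exposure to one concentration of compound in 96-well plates. Values under 10 count as active.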 Unmarked numbers belong to inactive results. Calls of active or inactive are those of the source.

Among the test systems are NCI-H23 lung; NCI-H226 lung; NCI-H322M lung; HOP-62 NSCLC; NCI-H460 lung; HOP-92 NSCLC; NCI-H522 lung; A549/ATCC NSCLC; 786-0 renal; COLO 205 colon.
Common to all, as to assay: NCI-60 one-dose screen, 48 h (100 = growth as untreated, 0 = no growth, -100 = all killed)
What all share (details): 10 µM unless noted

As for `NS(=O)(=O)c1ccc(-n2cc(-c3cccc(NC(=O)c4cc(N5CCOCC5)cc(C(F)(F)F)c4)c3)nn2)cc1`, the growth was 54.7% in the test on NCI-H23 lung; 26.2% with NCI-H226 lung; 71.4% in the test on NCI-H322M lung; 12.9% with HOP-62 NSCLC; 64.3% in the test on NCI-H460 lung; 9.47% (active) in the test with HOP-92 NSCLC. Further, the growth is 38.2% in the test with NCI-H522 lung, 76.7% in the test on A549/ATCC NSCLC, 44.9% in the test with 786-0 renal and 76.9% with COLO 205 colon.

For the compound `Cc1cc2c(cc1Cl)C(=O)/C(=C/c1ccc(F)cc1)O2`, the growth is 85.8% in the test with NCI-H23 lung; 84.3% in the test on NCI-H226 lung; 99.6% in the test on NCI-H322M lung; 93.7% with HOP-62 NSCLC; 105% with NCI-H460 lung; 93.4% with HOP-92 NSCLC. Also, the growth was 65.8% with NCI-H522 lung, 103% in the test with A549/ATCC NSCLC, 89.8% in the test with 786-0 renal and 119% in the test with COLO 205 colon.

As to `CC(=O)Oc1ccccc1C(=O)[Se]CC(=O)Nc1cccc(C(F)(F)F)c1`, the growth is -50.9% (active) in the test on NCI-H23 lung; -39.2% (active) in the test with NCI-H226 lung; -16.5% (active) with NCI-H322M lung; -61.1% (active) in the test on HOP-62 NSCLC; 0.365% (active) in the test on NCI-H460 lung; -60.3% (active) with HOP-92 NSCLC. In addition, the growth in the test with NCI-H522 lung was -30.4% (active); in the test on A549/ATCC NSCLC, -61.3% (active); with 786-0 renal it was -14.7% (active); in the test on COLO 205 colon, 19.7%.

Regarding `O=C(O)c1cccc(-c2ccc(/C=N/NC(=O)c3[nH]c4ccc(Br)cc4c3-c3ccccc3)s2)c1`, the growth is 26.4% in the test with NCI-H23 lung; 57.6% in the test with NCI-H226 lung; 58.8% in the test with NCI-H322M lung; 53.2% with HOP-62 NSCLC; 42.9% with NCI-H460 lung; 60.3% in the test on HOP-92 NSCLC. Further, the growth with NCI-H522 lung was 0.263% (active); with A549/ATCC NSCLC, 68.9%; in the test with 786-0 renal it was 50.9%; in the test with COLO 205 colon, 101%.

`CCCCSc1nc(NCCc2c[nH]c3ccccc23)c(C#N)c(-c2ccc(F)cc2)n1`: the growth was 82.3% with NCI-H23 lung; 72.5% with NCI-H226 lung; 86.3% in the test with NCI-H322M lung; 68.5% in the test on HOP-62 NSCLC; 25.7% in the test with NCI-H460 lung; 55.7% in the test on HOP-92 NSCLC. Further, the growth was 69% in the test on NCI-H522 lung, 74.5% in the test on A549/ATCC NSCLC, 71.8% in the test on 786-0 renal and 57.8% in the test with COLO 205 colon.

With `C=C1CC[C@@H]2[C@]3(C)COC(c4cn(-c5ccccc5)nc4-c4cccc([N+](=O)[O-])c4)O[C@@H]3CC[C@@]2(C)[C@@H]1C/C=C1/C(=O)OC[C@H]1O` (stereo not given in full), the growth is -62.1% (active) in the test on NCI-H23 lung; -48.6% (active) in the test with NCI-H226 lung; 90% in the test on NCI-H322M lung; 10.8% with HOP-62 NSCLC; 2.24% (active) with NCI-H460 lung; -84.3% (active) in the test on HOP-92 NSCLC. Besides, the growth in the test on NCI-H522 lung was -79.3% (active); in the test on A549/ATCC NSCLC, 30.7%; with 786-0 renal, -35.8% (active); in the test on COLO 205 colon, -64.2% (active).

On to `CC1=C(C(=O)c2ccccc2)C(c2cccc(Cl)c2Cl)n2c(nc3ccccc32)N1` (stereo not given), for which the growth with NCI-H23 lung is 63%; in the test on NCI-H226 lung, 7.18% (active); with NCI-H322M lung, 72%; in the test on HOP-62 NSCLC it was 14.9%; in the test on NCI-H460 lung it was 60.9%; in the test on HOP-92 NSCLC it was 18%. The growth with NCI-H522 lung was 49.9%; with A549/ATCC NSCLC it was 53.4%; in the test on 786-0 renal, 37.9%; in the test on COLO 205 colon it was 82.3%.

For the compound `O=c1[nH]c2ccccc2cc1CSc1cccc(Nc2nccc(-c3ccc4ccccc4c3)n2)c1`, the growth with NCI-H23 lung was 91.6%; in the test on NCI-H226 lung it was 80.7%; with NCI-H322M lung, 106%; in the test with HOP-62 NSCLC it was 95.3%; in the test on NCI-H460 lung, 98.8%; in the test on HOP-92 NSCLC, 117%. In addition, the growth in the test on NCI-H522 lung is 79%; in the test with A549/ATCC NSCLC it was 83.6%; with 786-0 renal, 75.2%; with COLO 205 colon it was 102%.

As for `O=C(O)c1ccc(-c2ccc(/C=N/NC(=O)c3[nH]c4ccc(Br)cc4c3-c3ccccc3)o2)cc1`, the growth is 18.3% in the test on NCI-H23 lung; 44.3% with NCI-H226 lung; 37.5% in the test on NCI-H322M lung; 9.47% (active) in the test on HOP-62 NSCLC; 7.72% (active) in the test with NCI-H460 lung; -8.72% (active) in the test with HOP-92 NSCLC. In addition, the growth in the test with NCI-H522 lung is -33.8% (active); in the test on A549/ATCC NSCLC, 49.5%; in the test on 786-0 renal, 19.5%; with COLO 205 colon it was 29.3%.

In the case of `CN(C)c1ccnc(NCCCSC(c2ccccc2)(c2ccccc2)c2ccccc2)c1`, the growth in the test with NCI-H23 lung was 62.7%; in the test on NCI-H226 lung, 53%; in the test on NCI-H322M lung, 61.5%; in the test on HOP-62 NSCLC, 74.3%; with NCI-H460 lung, -19.2% (active); in the test with HOP-92 NSCLC it was -2.94% (active). The growth in the test with NCI-H522 lung is 41.1%; with A549/ATCC NSCLC, 48.4%; in the test on 786-0 renal, 8.23% (active); in the test on COLO 205 colon, -74.6% (active).

As to `N/C(=N\c1nc2ccccc2s1)NC(=O)NCCCCCCO`, the growth in the test on NCI-H23 lung is 31.4%; in the test with NCI-H226 lung, 36.2%; in the test with NCI-H322M lung, 71.1%; in the test with HOP-62 NSCLC, 43.5%; in the test with NCI-H460 lung, 59.3%; in the test on HOP-92 NSCLC it was 22%. Also, the growth in the test with NCI-H522 lung was 36%; in the test on A549/ATCC NSCLC, 55%; with 786-0 renal, 58.7%; in the test with COLO 205 colon, 88.1%.

Take `CCOc1ccc(-c2c(C#N)c(-c3ccc(Cl)cc3)nc3n[nH]c(-c4ccc(Cl)cc4)c23)cc1OC`: the growth with NCI-H23 lung is 70.1%; with NCI-H226 lung, 59.1%; in the test on NCI-H322M lung it was 77.1%; in the test with HOP-62 NSCLC, 68.7%; in the test with NCI-H460 lung it was 42.3%; in the test with HOP-92 NSCLC, 36.7%. For the same compound, the growth with NCI-H522 lung was 64.9%; with A549/ATCC NSCLC, 55.4%; in the test on 786-0 renal, 65.3%; in the test on COLO 205 colon, 29%.

As to `COc1ccc(CCC2c3c(cc4c(c3OC)OCO4)CCN2C)cc1` (stereo not given), the growth is -48.6% (active) in the test with NCI-H23 lung; -59.3% (active) in the test with NCI-H226 lung; 0.952% (active) in the test on NCI-H322M lung; -30.2% (active) with HOP-62 NSCLC; -89.7% (active) in the test with NCI-H460 lung; -30% (active) in the test on HOP-92 NSCLC. The growth in the test on NCI-H522 lung was -81% (active); with A549/ATCC NSCLC it was 9.85% (active); in the test on 786-0 renal, -67.1% (active); with COLO 205 colon, -73.1% (active).
